Here are results for 86 molecules from paper PMC13083723 (Patterns, 2026).

Out of some 5,400 compounds screened, about 190 (3.5%) showed an effect of 50% or more. Shown is part of a subset that was picked to be rich in strong results. Starred links: 1 amine or outer side, 2 acyl side, 3 side chain; linkers in the order of their positions; H or OH if unused. Positions of bridges follow the written chain, without caps; N, C: chain ends. Non-standard residues stand in square brackets, D forms with d. Residues, ends and D or L forms follow the SMILES beside them. *: point of attachment. X5 = NC1=N[C@@H](O)C[C@H]([C@H](N[*:1])C(=O)[*:2])N1; ΔAla(Z-3-ureido) = NC(=O)N/C=C(\N)C(=O)O; β3hOrn = NCCC[C@H](N)CC(=O)*; Dap = NC[C@H](N)C(=O)O

This assay has as its system Vero-E6. Kind of assay: primary screen, phospholipidosis by LipidTOX staining; higher = more effect of the substance. Particulars: 10 µM. The method in brief: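 Single-concentration screen at 10 μM, with DMSO 0.1 v/v % and amiodarone 10 μM as controls. Read-out is LipidTOX Red phospholipid staining, which tolerates aldehyde fixation, in Vero-E6 cells.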
In the case of `C[C@H](CCC(=O)O)[C@H]1CC[C@H]2[C@@H]3CC[C@@H]4C[C@H](O)CC[C@]4(C)[C@H]3CC[C@]12C`, the result_ITMP is on record as -0.58%. As to `C/C=C1/[C@H]2C=C(C)C[C@]1(N)c1ccc(=O)[nH]c1C2`, the result_ITMP worked out at -2.16%. As for `CSc1ccc(C(=O)c2nc(O)[nH]c2C)cc1`, the figure is -1.45%. With `c1ccc(Cn2c(-c3ccc(OC[C@H](C4CCNCC4)n4c(-c5ccccc5)nc5ccccc54)cc3)nc3ccccc32)cc1`, the result_ITMP is reported as 13.3%. Regarding `O=S(=O)([O-])CC(S)CS` (centres unmarked), the result_ITMP is recorded as -3.17%. Take `Clc1ccc(C(OCCN2CCCCC2)c2ccccc2)cc1` (centres unmarked): the result_ITMP is 63.9%. The figure for `CO[C@@]12[C@@H]3NC3CN1C1=C(C(=O)C(N)=C(C)C1=O)[C@@H]2COC(N)=O` (some centres unmarked) is 0.39%; for `O=C(NCCN1CCC2(CC1)C(=O)NCN2c1cccc(F)c1)c1ccc2ccccc2c1` it is 55.1%. For `CCN(CC)C(=S)[S-]`, the result_ITMP is on record as -6.15%. The figure for `CCCCN(CCCC)CCC(O)c1cc2c(Cl)cc(Cl)cc2c2cc(C(F)(F)F)ccc12` (centres unmarked) is 68.8%; for `COc1ccc2nc3ccc(Cl)cc3c(SCCCN)c2c1` it is -9.55%; for `CC(=O)O[C@@]12CO[C@@H]1C[C@H](O)[C@@]1(C)C(=O)[C@H](O)C3=C(C)[C@@H](O)C[C@@](O)([C@@H](OC(=O)c4ccccc4)[C@H]21)C3(C)C` it is -5.35%. In the case of `CN1CCN(CCCN2c3ccccc3Sc3ccc(S(=O)(=O)N(C)C)cc32)CC1`, the result_ITMP is recorded as 50.3%. The figure for `CC1=CC(=O)[N-]S(=O)(=O)O1` is -5.65%; for `O=C(O)c1cc(O)c2ccccc2n1` it is 3.47%. In the case of `CC[C@]1(O)C[C@H]2C[N@](CCc3c([nH]c4ccccc34)[C@@](C(=O)OC)(c3cc4c(cc3OC)N(C)[C@H]3[C@@](O)(C(N)=O)[C@H](O)[C@]5(CC)C=CCN6CC[C@]43[C@@H]65)C2)C1`, the result_ITMP amounted to 9.74%. Regarding `NC(=O)OCCCc1ccccc1`, the result_ITMP is recorded as -6.09%. Consider `NC(=O)C1=CN([C@@H]2O[C@H](COP(=O)([O-])OP(=O)([O-])OC[C@H]3O[C@@H](n4cnc5c(N)ncnc54)[C@H](O)[C@@H]3O)[C@@H](O)[C@H]2O)C=CC1`, for which the result_ITMP is recorded as -10.8%.

Regarding `CN1CCN(C(c2ccccc2)c2ccccc2)CC1`, the result_ITMP is recorded as 16.1%.

As for `CC[C@H](CC[C@@H](C)[C@H]1CC[C@H]2[C@@H]3CC=C4C[C@@H](O)CC[C@]4(C)[C@H]3CC[C@]12C)C(C)C`, the result_ITMP is 1.55%. On to `COC1CCN(C(=O)c2cc(Cc3n[nH]c(=O)c4ccccc34)ccc2F)CC1`, for which the result_ITMP was found to be 2.83%. For the molecule `NC(=O)[C@@H]1CC[C@@H]2CN1C(=O)N2OS(=O)(=O)[O-]`, the result_ITMP is on record as -0.26%. As for `COC(=O)C(c1ccccc1)C1CCCCN1` (centres unmarked), the figure is 10.3%. As for `CC(=O)O[C@H]1CC[C@@]2(C)C(=CCC3C2CC[C@]2(C)C(=O)CCC32)C1` (some centres unmarked), the figure is 0.97%; as for `NCCC[C@H](N)CC(=O)N[C@H]1CNC(=O)[C@H]([C@H]2C[C@H](O)N=C(N)N2)NC(=O)/C(=C/NC(N)=O)NC(=O)[C@H](CO)NC(=O)[C@H](CO)NC1=O` (β3hOrn-[Dap]SS[ΔAla(Z-3-ureido)][X5]; lactam 1-C), -3.72%. As to `Cc1c(S(=O)(=O)[O-])oc2c1C(=O)C(=O)c1c-2ccc2c1CCCC2(C)C`, the result_ITMP was -1.56%. In the case of `O=S(=O)([O-])CCS`, the result_ITMP is -2.99%. `CN1CCCN(C(c2ccccc2)c2ccc(Cl)cc2)CC1` (centres unmarked): the result_ITMP stood at 82.5%. In the case of `CCCNCC(O)COc1ccccc1C(=O)CCc1ccccc1` (centres unmarked), the result_ITMP came to 86.6%.

For the molecule `CC(C(=O)OC1CC2CCC(C1)N2C)c1ccc(Br)cc1` (centres unmarked), the result_ITMP is reported as 20.6%.

Consider `CCCCCN(C)CCC(O)(P(=O)([O-])O)P(=O)(O)O`, for which the result_ITMP turned out to be 3.23%.

In the case of `CCCC(=O)Nc1ncnc2c1ncn2C1O[C@@H]2COP(=O)([O-])O[C@H]2[C@H]1OC(=O)CCC` (some centres unmarked), the result_ITMP was -5.79%.

For the molecule `CN(C)c1ccc2nc3ccc(N(C)C)cc3[s+]c2c1`, the result_ITMP is on record as 5.81%. As for `CCn1c2ccccc2c2cc(Nc3ccnc(NCCCN4CCOCC4)n3)ccc21`, the figure is 57.6%; as for `COc1cccc2c1C(=O)c1c(O)c3c(c(O)c1C2=O)C[C@@](O)(C(=O)CO)C[C@@H]3OC1C[C@H](N2CCO[C@H](OC)C2)C(O)[C@H](C)O1` (some centres unmarked), 0.2%. With `CC(C)(C)/[N+]([O-])=C/c1ccc(S(=O)(=O)[O-])cc1S(=O)(=O)[O-]`, the result_ITMP amounted to -0.44%. As to `CN(C)CCCN1c2ccccc2CCc2ccccc21`, the result_ITMP is listed as 23.6%. For `CCCCN1[C@@H]2CC[C@H]1C[C@@H](OC(c1ccc(F)cc1)c1ccc(F)cc1)C2`, the result_ITMP amounted to 51.4%. On to `COc1cccc(C(=O)CCN[C@@H](C)[C@H](O)c2ccccc2)c1`, for which the result_ITMP was 1.52%.

As for `CC(C)N1CCN(c2ccc(C(=O)c3c(-c4ccc(O)cc4)sc4cc(O)ccc34)cc2)CC1`, the result_ITMP is reported as -7.16%. The figure for `CC(C)C[C@H](NC(=O)CNC(=O)[C@H](Cc1ccc(O)cc1)NC(=O)[C@H](CO)NC(=O)[C@H](Cc1c[nH]c2ccccc12)NC(=O)[C@H](Cc1c[nH]cn1)NC(=O)[C@@H]1CCC(=O)N1)C(=O)N[C@@H](CCCNC(=N)N)C(=O)N1CCC[C@H]1C(=O)NCC(N)=O` is 1.23%; for `Cn1ncnc1COc1nn2c(-c3cc(F)ccc3F)nnc2cc1C(C)(C)C` it is -6.83%; for `C[N+]1(C)[C@@H]2C[C@@H](OC(=O)C(O)(c3cccs3)c3cccs3)C[C@H]1[C@@H]1O[C@@H]12` it is -2.59%. The figure for `Cc1ccc(CC2(O)CCN(CCOc3ccc(O)cc3)CC2)cc1` is -3.85%; for `O=C(O[C@H]1CN2CCC1CC2)N(Cc1cc(F)c(F)c(F)c1)c1cccc(F)c1` it is 71.4%. As for `COc1ccc(COc2ccc(Cc3cnc(N)nc3N)cc2OC)cc1`, the figure is -3.18%; as for `Cc1cc(N2CCOCC2)cc2nc(-c3c(NC[C@@H](O)c4cccc(Cl)c4)cc[nH]c3=O)[nH]c12`, -0.86%. As for `CN(C)CC/C=C1\c2ccccc2CSc2ccccc21`, the result_ITMP is 43.7%. Turning to `Cc1cc(-c2cc(O)ccc2Cl)cc2nnc(Nc3ccc(OCCN4CCCC4)cc3)nc12`, the result_ITMP is -2.38%.

In the case of `CCC1=C[C@@H]2C[N@](C1)Cc1c([nH]c3ccccc13)[C@@](C(=O)OC)(c1cc3c(cc1OC)N(C)[C@H]1[C@@](O)(C(=O)OC)[C@H](OC(C)=O)[C@]4(CC)C=CCN5CC[C@]31[C@@H]54)C2`, the result_ITMP is 7.31%. Take `CCN(CC)CCCC(C)Nc1c2ccc(Cl)cc2nc2ccc(OC)cc12` (centres unmarked): the result_ITMP is 110%. Turning to `N[C@@H]1[C@H]2CN(c3nc4c(cc3F)c(=O)c(C(=O)O)cn4-c3ccc(F)cc3F)C[C@@H]12`, the result_ITMP was 0.39%. The figure for `CNC(=O)c1ccccc1Nc1nc(Nc2ccc3c(c2OC)CCC[C@H](N2CCN(CCO)CC2)C3)ncc1Cl` is 139%; for `CC(=O)c1ccc2c(c1)C(=O)C1(CC1)O2` it is 0.63%; for `C[C@@H](Oc1cc(-c2cnn(C3CCNCC3)c2)cnc1N)c1c(Cl)ccc(F)c1Cl` it is 75%. As to `CCN(CCCc1ccccc1)CCCc1ccccc1`, the result_ITMP was 58.9%. As for `CN1[C@@H]2CC[C@H]1C[C@@H](OC(c1ccccc1)c1ccccc1)C2`, the figure is 35.6%; as for `CCCN(CCC)C(=O)C(CCC(=O)[O-])NC(=O)c1ccccc1` (centres unmarked), -3.27%. As for `N[C@@H](CSS(=O)(=O)[O-])C(=O)O`, the figure is -1.62%; as for `C[C@@H]1CC2C3CCC4=CC(=O)C=C[C@]4(C)[C@@]3(F)[C@@H](O)C[C@]2(C)[C@@]1(O)C(=O)COP(=O)([O-])[O-]` (some centres unmarked), -3.97%. The figure for `CN/C(=N\C#N)NCCSCc1nc[nH]c1C` is -2.74%; for `O=C(Nc1ncc(SCCN2CCCC2)s1)[C@]1(c2ccc(S(=O)(=O)C3CC3)cc2)C[C@H]1C1CCCCC1` it is 55.8%. In the case of `NC[C@@H]1O[C@H](O[C@H]2[C@@H](O)[C@H](O[C@@H]3[C@@H](O)[C@H](N)C[C@H](N)[C@H]3O[C@H]3O[C@H](CO)[C@@H](O)[C@H](O)[C@H]3N)O[C@@H]2CO)[C@H](N)[C@@H](O)[C@@H]1O`, the result_ITMP was -1.27%.

Consider `C[C@H](N)C(=O)N[C@@]1(C(=O)O)C[C@@H](Sc2nnc[nH]2)[C@H]2[C@H](C(=O)O)[C@H]21`, for which the result_ITMP came out at -1.74%. As to `COc1cc(Nc2c(C#N)cnc3cc(OCCCN4CCN(C)CC4)c(OC)cc23)c(Cl)cc1Cl`, the result_ITMP worked out at 68%. The figure for `CCCCN(CCCC)CCCOC(=O)c1ccc(N)cc1` is 4.87%; for `COc1cc2ncnc(Nc3cccc(Cl)c3F)c2cc1OC(=O)N1CCN(C)C[C@H]1C` it is 10.7%; for `CCN[C@@H](C)Cc1cccc(C(F)(F)F)c1` it is 3.76%. For `O=C(O)c1ccc(N[C@H]2O[C@H](CO)[C@@H](O)[C@H](O)[C@@H]2O)cc1`, the result_ITMP is given as -5.7%. As for `C[C@H](CCC(=O)[O-])[C@H]1CCC2C3C(=O)CC4CC(=O)CC[C@]4(C)C3CC(=O)[C@@]21C` (some centres unmarked), the result_ITMP is 4.65%. As for `N[C@@]1(C(=O)O)CC[C@H](C(=O)O)C1.N[C@]1(C(=O)O)CC[C@@H](C(=O)O)C1`, the figure is -0.35%; as for `C=C1/C(=C\C=C2/CCC[C@]3(C)[C@@H]([C@H](C)CCCC(C)(C)O)CC[C@@H]23)C[C@@H](O)C[C@@H]1O`, -1.95%. As for `CN1CCN(CC/C=C2/c3ccccc3Sc3ccc(S(=O)(=O)N(C)C)cc32)CC1`, the figure is 61.9%; as for `CC(C)(O)CC(=O)[O-]`, -6.24%. As for `O=C(NOCCO)c1cc(CN2OCCCC2=O)c(F)c(F)c1Nc1ccc(I)cc1F`, the figure is -1.3%; as for `CS(=O)(=O)CCNCc1nc(-c2ccc3ncnc(Nc4ccc(OCc5cccc(F)c5)c(Cl)c4)c3c2)cs1`, 2.46%. Regarding `CCOc1ccc(-c2nc(-c3cccc4c3CCC4NCCO)no2)cc1OCC` (centres unmarked), the result_ITMP came out at 108%.

Consider `CCCCOc1c(C(=O)c2c(F)cc(C)cc2F)cnc2[nH]ncc12`, for which the result_ITMP amounted to 7.58%.

With `COc1cc2cc(c1Cl)N(C)C(=O)C[C@H](OC(=O)C(C)C)[C@]1(C)O[C@H]1[C@H](C)[C@@H]1C[C@@](O)(NC(=O)O1)[C@H](OC)/C=C/C=C(\C)C2`, the result_ITMP is -0.8%. As for `Cc1c(N)nc([C@H](CC(N)=O)NC[C@@H](N)C(N)=O)nc1C(=O)N[C@H](C(=O)N[C@@H](C)[C@H](O)[C@@H](C)C(=O)N[C@@H](C(=O)NCCc1nc(-c2nc(C(=O)NCCC[S+](C)C)cs2)cs1)[C@@H](C)O)C(O[C@H]1O[C@H](CO)[C@H](O)[C@@H](O)[C@H]1O[C@H]1O[C@H](CO)[C@@H](O)[C@H](OC(N)=O)[C@@H]1O)c1c[nH]cn1` (some centres unmarked), the figure is 7.07%; as for `O=c1ccn([C@@H]2O[C@H](COP(=O)([O-])OP(=O)([O-])OP(=O)([O-])O)C(O)C2O)c(=O)[nH]1` (some centres unmarked), 0.02%; as for `O=C([O-])c1cc2cc(Cc3cccnc3)ccc2o1`, -0.95%. In the case of `O=C(NC(Cc1c[nH]c2ccccc12)C(=O)[O-])c1ccc(Cl)cc1` (centres unmarked), the result_ITMP amounted to -0.44%. As to `CCN1CCN(Cc2ccc(Nc3ncc(F)c(-c4cc(F)c5nc(C)n(C(C)C)c5c4)n3)nc2)CC1`, the result_ITMP was determined as 76.7%. Consider `Fc1ccc(-n2cc(CCCCN3CCC4(CC3)OCc3ccccc34)c3ccccc32)cc1`, for which the result_ITMP was 26.9%. Consider `CCC(=O)Nc1cccc(Oc2nc(Nc3ccc(N4CCN(C)CC4)cc3OC)ncc2Cl)c1`, for which the result_ITMP turned out to be -5.58%.
